Measurements: PubChem BioAssay (EPA / NIEHS)
Inconclusive results are not listed. The source made the active and inactive calls. The calls were made as follows, unless noted: active = hit-call score of the fitted dose curve at least 0.9, where 1 is the maximum; inconclusive = response in the unintended direction; inactive = score below 0.9.

Assays:
[1] = TOX21_p53_BLA_p3_viability: Viability Assessment in the Tox21 HCT-116 p53 Agonism Beta-lactamase Assay, Phase 3 (AID 2283593)
Summary of the method: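 Cellular ATP was quantified by CellTiter-Glo luminescence, read after 30 min at room temperature. Beforehand, HCT116 cells (4000/well) received compound 5 h post-seeding, 217-fold diluted from DMSO, then incubated 16 h at 37C.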

[2] = target: Cellular tumor antigen p53 (Homo sapiens) (UniProt P04637); test: TOX21_p53_BLA_p3_ratio: Tox21 HCT-116 p53 Agonism Beta-lactamase Assay, Ratio, Phase 3 (AID 2283596)
Summary of the method: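 HCT116 p53-bla cells (4000/well) given compound in DMSO (217-fold dilution) after 5 h, incubated 16 h at 37C. CCF4-AM substrate 2 h at room temperature; 460/530 nm emission ratio, gain fitted against DMSO.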

[3] = target: Cellular tumor antigen p53 (Homo sapiens) (UniProt P04637); test: TOX21_p53_BLA_p5_ratio: Tox21 HCT-116 p53 Agonism Beta-lactamase Assay, Ratio, Phase 5 (AID 2283599)
Summary of the method: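 Beta-lactamase reporter ratio (blue 460 nm over green 530 nm, 405 nm excitation) after 2 h CCF4-AM loading, in HCT-116 cells exposed 16 h at 37 C to compounds pinned at 217-fold dilution. Increases relative to DMSO baseline scored.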

[4] = TOX21_p53_BLA_p5_viability: Viability Assessment in the Tox21 HCT-116 p53 Agonism Beta-lactamase Assay, Phase 5 (AID 2283600)
Summary of the method: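 HCT-116 p53 beta-lactamase reporter cells, 4000/well, were exposed to compound (pin transfer, 217-fold dilution) for 16 hours at 37C. Cellular ATP was read by CellTiter-Glo luminescence after 30 min at room temperature.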

[5] = target: Cellular tumor antigen p53 (Homo sapiens) (UniProt P04637); test: TOX21_p53_BLA_p4_ratio: Tox21 HCT-116 p53 Agonism Beta-lactamase Assay, Ratio, Phase 4 (AID 2283601)
Summary of the method: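 Signal is the blue/green (460nm/530nm) ratio of cleaved versus uncleaved CCF4-AM substrate, read after 2 h substrate loading. Cells were HCT116 carrying the p53-responsive beta-lactamase reporter, dosed 16 h at 37C, 5% CO2; CellTiter-Glo measured in parallel.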

PGR (gene 5241) = PGR (gene 5241) (UniProt P06401); test: TOX21_PR_BLA_Followup_Antagonist_ratio: Tox21 HEK293 Progesterone Receptor (PR) Antagonism Beta-lactamase Follow-Up Assay, Ratio (AID 2283934)
Summary of the method: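 PR-UAS-bla HEK293T cells, 3,000/well in 2% charcoal-stripped FBS, given compound plus 1nM R5020 agonist for 16 hr at 37C. Beta-lactamase FRET substrate 2 hours, ratio cleaved/uncleaved fluorescence; viability by CellTiter-Glo in same wells.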

[6] = TOX21_PR_BLA_Followup_Agonist_viability: Viability Assessment in the Tox21 HEK293 Progesterone Receptor (PR) Agonism Beta-lactamase Follow-Up Assay (AID 2283935);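 also: signal loss means lower viability so actives are cytotoxic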
Summary of the method: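 PR-UAS-bla HEK293T cells in 2% charcoal-stripped FBS medium, plated 6 hr before compound addition, exposed 16 hr at 37C. Viability read by CellTiter-Glo ATP luminescence after 30 min at room temperature, in the same wells as the beta-lactamase readout.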

[7] = TOX21_PR_LUC_Followup_Antagonist_viability: Viability Assessment in the Tox21 HEK293 Progesterone Receptor (PR) Antagonism Luciferase Follow-Up Assay (AID 2283940)
Summary of the method: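 HEK293-PR-A-luc cells kept in charcoal-stripped FBS medium were plated 5 h before compound addition, then exposed 16 h at 37C; viability read as cellular ATP by luciferase luminescence, loss of signal indicating cytotoxicity.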

[8] = TOX21_PR_LUC_Followup_Agonist_viability: Viability Assessment in the Tox21 HEK293 Progesterone Receptor (PR) Agonism Luciferase Follow-Up Assay (AID 2283941);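 also: loss of signal means cytotoxicity so actives lower viability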
Summary of the method: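 HEK293-PR-A-luc cells, kept in 10% charcoal-stripped FBS medium, were treated with compounds for 16 h at 37C. Viability read as cellular ATP by luciferase-coupled luminescence; loss of signal indicates cytotoxicity.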

[9] = TOX21_p53_BLA_p4_viability: Viability Assessment in the Tox21 HCT-116 p53 Agonism Beta-lactamase Assay, Phase 4 (AID 2283597);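 also: hits lower the luminescence signal meaning cytotoxicity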
Summary of the method: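 HCT-116 p53-bla cells, 4000/well, dosed after 5 h attachment and incubated 16 h at 37 °C, 5% CO2. Viability from CellTiter-Glo ATP luminescence after 30 min at room temperature, taken after the beta-lactamase read; loss of signal indicates cytotoxicity.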

[10] = target: Cellular tumor antigen p53 (Homo sapiens) (UniProt P04637); test: TOX21_p53_BLA_p2_ratio: Tox21 HCT-116 p53 Agonism Beta-lactamase Assay, Ratio, Phase 2 (AID 2283592)
Summary of the method: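 HCT-116 cells with p53-responsive beta-lactamase reporter, 4000 cells/well, preincubated 5 h, then compound in DMSO (217-fold dilution) for 16 h at 37C. CCF4-AM substrate 2 h at room temperature; 460/530 nm emission ratio fitted upward versus DMSO.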

[11] = CCTE_Harrill_HTTr_Viability_MCF7: CCTE's 6-hour Cell Viability Assessment for the High-Throughput Transcriptomics (HTTr) Platform, in MCF-7 cells cultured in DMEM + 10% fetal bovine serum, Harrill Lab (AID 2284010; active = hit-call score of the fitted dose curve at least 0.9, where 1 is the maximum; inactive = score below 0.9)
Summary of the method: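 MCF-7 cells in DMEM + 10% FBS, 384-well, exposed 6 h to an eight-point dilution series. Membrane integrity scored by high-content imaging of propidium iodide exclusion; bidirectional fit versus DMSO.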

[12] = CCTE_Harrill_HTTr_Apoptosis_MCF7: CCTE's 6-hour Apoptosis Assessment for the High-Throughput Transcriptomics (HTTr) Platform, in MCF-7 cells cultured in DMEM + 10% fetal bovine serum, Harrill Lab (AID 2284011; active = hit-call score of the fitted dose curve at least 0.9, where 1 is the maximum; inactive = score below 0.9)
Summary of the method: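 MCF-7 cells in DMEM + 10% FBS exposed 6 h to chemicals over an eight-point dilution series. Caspase-3/7 activation imaged by high-content CellEvent Green staining; fitted bidirectionally versus DMSO.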

[13] = CCTE_Harrill_HTTr_CellCount_MCF7: CCTE's Cell Proliferation Assessment for the High-Throughput Transcriptomics (HTTr) Platform, Harrill Lab (AID 2284012);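 also: intended direction is loss of nuclei count meaning fewer cells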
Summary of the method: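 MCF7 cells exposed 6 hours to an eight-point dilution series; Hoechst-stained nuclei counted by high-content imaging. Bidirectional curve fitting against DMSO baseline.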

[14] = ACEA_ER_AUC_viability: ACEA Biosciences xCELLigence Real-Time Cell Analysis on Estrogen Receptor Agonism for Viability (AID 2283782);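 also: continuous compound exposure with impedance area under curve over 80 h; hit means loss of impedance signal meaning reduced cell growth or viability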
Summary of the method: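 T-47D; phenol red-free RPMI1640 + 10% CS-FBS; 8 conc., 1:4 serial, max 100 uM final, ≤0.5% DMSO; n = 2; continuous exposure; impedance monitored to 80 h post-dose; AUC vs DMSO.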

Measured: AC50

Sequence of Cellular tumor antigen p53 (Homo sapiens) (P04637 whole entry, looked up): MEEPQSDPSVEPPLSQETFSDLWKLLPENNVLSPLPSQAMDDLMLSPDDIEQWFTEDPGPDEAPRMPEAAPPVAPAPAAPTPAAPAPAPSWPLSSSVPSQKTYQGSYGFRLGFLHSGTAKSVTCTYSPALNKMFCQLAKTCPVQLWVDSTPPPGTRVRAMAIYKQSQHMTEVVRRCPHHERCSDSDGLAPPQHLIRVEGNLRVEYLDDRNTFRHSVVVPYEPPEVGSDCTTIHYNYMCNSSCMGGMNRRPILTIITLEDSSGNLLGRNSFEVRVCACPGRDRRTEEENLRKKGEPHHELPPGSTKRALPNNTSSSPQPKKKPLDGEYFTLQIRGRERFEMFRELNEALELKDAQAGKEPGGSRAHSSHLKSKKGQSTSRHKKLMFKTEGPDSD
Sequence of PGR (gene 5241) (P06401 whole entry, looked up): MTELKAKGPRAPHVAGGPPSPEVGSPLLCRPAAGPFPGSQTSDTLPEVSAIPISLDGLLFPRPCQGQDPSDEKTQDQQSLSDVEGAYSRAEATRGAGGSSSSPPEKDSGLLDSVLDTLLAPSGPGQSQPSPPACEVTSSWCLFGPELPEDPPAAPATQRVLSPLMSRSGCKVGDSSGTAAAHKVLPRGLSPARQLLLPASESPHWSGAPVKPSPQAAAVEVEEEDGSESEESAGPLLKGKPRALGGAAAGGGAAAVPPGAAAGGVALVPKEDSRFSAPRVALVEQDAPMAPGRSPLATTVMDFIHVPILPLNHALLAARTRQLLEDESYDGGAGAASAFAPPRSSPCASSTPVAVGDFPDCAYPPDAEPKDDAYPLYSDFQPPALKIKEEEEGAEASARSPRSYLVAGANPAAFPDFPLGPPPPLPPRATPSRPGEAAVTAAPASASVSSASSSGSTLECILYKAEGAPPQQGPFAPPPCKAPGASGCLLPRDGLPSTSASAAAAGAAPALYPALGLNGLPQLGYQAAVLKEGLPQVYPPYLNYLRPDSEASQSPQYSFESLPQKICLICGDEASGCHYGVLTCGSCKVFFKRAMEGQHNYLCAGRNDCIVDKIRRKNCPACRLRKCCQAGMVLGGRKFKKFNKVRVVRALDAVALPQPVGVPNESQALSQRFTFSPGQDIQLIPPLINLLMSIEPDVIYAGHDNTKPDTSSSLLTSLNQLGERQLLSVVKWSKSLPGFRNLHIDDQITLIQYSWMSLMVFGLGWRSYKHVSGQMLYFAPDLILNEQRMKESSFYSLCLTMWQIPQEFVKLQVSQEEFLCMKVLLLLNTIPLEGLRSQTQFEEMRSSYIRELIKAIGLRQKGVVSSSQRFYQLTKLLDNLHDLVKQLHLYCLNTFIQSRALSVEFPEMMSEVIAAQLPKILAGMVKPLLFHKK

CCCCCCC(=O)O[C@H]1CC[C@H]2[C@@H]3CC[C@H]4CC(=O)C=C(C)[C@]4(C)[C@H]3CC[C@]12C
active: [1] 37 µM
inactive: [2] | [3] | [4] | [5]

c1cc2c(c(NC3=NCCN3)c1)CCCC2
inactive: [1] | [2] | [3] | [4] | [5]

C[C@]12CC[C@H]3[C@@H](CCC4=CC(=O)CC[C@@H]43)[C@@H]1CC[C@@H]2OC(=O)CCc1ccccc1
inactive: [1] | [2] | [5] | PGR (gene 5241) | [6] | [7] | [8]

C=CCN1CC[C@]23CCCC[C@H]2[C@H]1Cc1ccc(O)cc13
inactive: [1] | [2] | [9] | [4] | [5]

C1CCNCC1
inactive: [1] | [2] | [3] | [5]

CC(C)=CCN1CC[C@]2(C)c3cc(O)ccc3C[C@H]1[C@H]2C
inactive: [1] | [9] | [3] | [4]

CCCCc1c(C)nc(NCC)nc1OS(=O)(=O)N(C)C
inactive: [10] | [3] | [11] | [12] | [13]

COC(=O)C1(O)c2ccccc2-c2ccccc21
inactive: [10] | [4] | [14]

CCCC[N+]1(C)[C@@H]2CC(OC(=O)[C@H](CO)c3ccccc3)C[C@H]1[C@@H]1O[C@@H]12 (stereo partly drawn)
inactive: [1] | [2] | [3] | [4] | [5]

CN(C)c1ccc(N=Nc2ccccc2)cc1
inactive: [1] | [2] | [9] | [4]

NC(=O)CN1CC(O)CC1=O (stereo not drawn)
inactive: [10] | [4] | [5]

O=C([O-])c1ccccn1.O=C([O-])c1ccccn1.O=C([O-])c1ccccn1.[Cr+3]
inactive: [1] | [2] | [3] | [4] | [5]

CC(=O)CC(c1ccc(Cl)cc1)c1c(O)c2ccccc2oc1=O (stereo not drawn)
inactive: [1] | [9]

O=C1C(=O)c2cccc3cccc1c23
active: [9] 33 µM | [5] 9.63 µM
inactive: [1] | [3]

CC1CC(CC2CCC(N)C(C)C2)CCC1N (stereo not drawn)
inactive: [1] | [9] | [4]

CCOC(=O)c1ncn2c1CN(C)C(=O)c1c(I)cccc1-2
inactive: [2] | [3] | [5]

C[C@@H]1[C@H]2Cc3ccc(O)cc3[C@]1(C)CCN2C
inactive: [9] | [4]

CCCC(C)(COC(N)=O)COC(=O)NC1CC1 (stereo not drawn)
inactive: [2] | [4] | [5]

CCCN1CCC[C@H](c2cccc(O)c2)C1
inactive: [2] | [3] | [5]

NC1CCC(CC2CCC(N)CC2)CC1 (stereo not drawn)
inactive: [3]

CC(C)NC(C)Cc1ccc(I)cc1 (stereo not drawn)
inactive: [9] | [3] | [4]

CCC1(C)CC(=O)NC(=O)C1
inactive: [1] | [5]

Cc1ccccc1-n1c(CF)nc2ccc(N)cc2c1=O
inactive: [1] | [3] | [4]

Cc1cc(OC(=O)N(C)C)nn1C(=O)N(C)C
inactive: [9] | [3] | [4] | [5]

COP(N)(=S)Oc1ccccc1C(=O)OC(C)C (stereo not drawn)
inactive: [2] | [9] | [3] | [4] | [5]
